TDP1 cell CPT: qHTS for Inhibitors of human tyrosyl-DNA phosphodiesterase 1 (TDP1): qHTS in cells in presence of CPT; chicken DT40 Tdp1-/-;hTDP1 cells + 20 nM CPT, ATP luminescence, 48 h; Potency, µM (series often up to 46.2 µM), inactives show at the top dose activity change, negative = growth inhibition, usual class: inhibitors; actives 12% (n = 420,000); AID 686979, 2013; also: % is scaled to controls: 0 for no effect and ±100 for the full control effect; nearly all actives have a fitted effect of over 55% in size
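Chicken DT40 Tdp1-/- cells stably complemented with human TDP1 were seeded at 400 cells/well in medium containing 20 nM camptothecin, exposed to pin-transferred compounds, and grown at 37 °C for at least 48 hr. Viability was read as ATP luminescence.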
ClpP mod: qHTS Assay for Activators of ClpP | ATP-dependent Clp protease proteolytic subunit (Bacillus subtilis (strain 168)), P80244 | purified B. subtilis ClpP, FRET peptide cleavage, 20 min | Potency, µM (titrated, usually from 57.5 µM), for the others: at the top dose activity change, negative = active | actives 1.9% (n = 340,000); active = well fitted falling curve with a large enough effect; inconclusive = small, poorly fitted or top-dose-only effect; inactive = no such curve, though single readings can be large or run the other way; also: the source files actives as falling curves though it sought activators and does not explain the sign; nearly all actives have a fitted effect of over 65% in size
Target sequence (P80244 whole entry, looked up): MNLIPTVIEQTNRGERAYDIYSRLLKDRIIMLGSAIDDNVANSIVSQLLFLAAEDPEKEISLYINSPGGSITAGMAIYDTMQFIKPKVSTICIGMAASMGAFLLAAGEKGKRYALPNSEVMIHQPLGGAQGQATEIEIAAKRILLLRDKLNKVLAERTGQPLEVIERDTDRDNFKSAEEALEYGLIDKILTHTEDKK
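FRET quenching reversal measured ClpP activation: 10 microg/mL B. subtilis ClpP at pH 8 with the FRET-FV decapeptide, read at 430 nm after 320 nm excitation. The 20-min minus 0-min signal was scaled between DMSO/no-enzyme wells and ADEP (5.8 microM final).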
DT40 TDP1 no CPT: qHTS for Inhibitors of human tyrosyl-DNA phosphodiesterase 1 (TDP1): qHTS in cells in absence of CPT. DT40 Tdp1-/- hTDP1 cells, no CPT, ATP luminescence, 48 h. Potency, µM (doses to about 46.2 µM), for inactives: at the top dose activity change, negative = growth inhibition, usual class: inhibitors. actives 15% (n = 420,000); also: % is scaled to controls: 0 for no effect and ±100 for the full control effect; nearly all actives have a fitted effect of over 55% in size
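Camptothecin absent (DMSO only). Human TDP1-complemented DT40 knockout cells, 400 cells/well, 37 °C for minimum 48 hr; ATP measured via CellTiter-Glo, 30 min dark incubation, luminescence.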
TDP1 inh: qHTS Assay for Inhibitors of Tyrosyl-DNA Phosphodiesterase (TDP1); recombinant TDP1, AlphaScreen DNA substrate cleavage; AID 485290, 2010; Tyrosyl-DNA phosphodiesterase 1 (Homo sapiens), Q9NUW8; actives 0.28% (n = 350,000); Potency, µM (titrated, usually from 130 µM), inactives show at the top dose activity change, negative = inhibition, usual class: inhibitors; also: % is scaled to controls: 0 for no effect and ±100 for the full control effect; nearly all actives have a fitted effect of over 40% in size
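Enzyme-compound mixtures sat 15 min at room temperature, followed by a 5 min reaction with 15 nM final substrate and 10 min with AlphaScreen beads. Recombinant human Tdp1 was used at 1 nM final.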
An asterisk follows results filed as active; ? = inconclusive; . = no result shown; [ ] = dose if it differs, or a comment. Only some compounds are listed: those with a hit (about 17% of all), similar ones and a draw of the others. Unless noted, calls follow the shape of the dose curve; as a rule, active = well fitted curve in the direction sought with a large enough effect; inconclusive = small, poorly fitted or top-dose-only effect, or another doubt; inactive = no such curve, though single readings can be large; an effect the other way counts as inactive or inconclusive. Potency is read from the fitted curve at half-maximal effect.

SMILES	TDP1 cell CPT	ClpP mod	DT40 TDP1 no CPT	TDP1 inh
CC(C)C[C@H](N)c1nnc(SCc2ccc(Cl)cc2Cl)o1	.	-1%	.	-8%
O=C(Nc1ccc2nc(C3CC3)n(Cc3ccc(F)cc3)c(=O)c2c1)c1ccco1	20µM*	-2%	?	10%
CCOC(=O)CNc1oc(-c2ccccc2)nc1-c1ccccc1	.	.	.	8%
Cc1nc(-c2ccccc2)sc1CCNS(=O)(=O)c1ccc(Br)cc1	.	?	.	0%
Cc1ccc(C(=O)c2cn(Cc3cc(C)ccc3C)c3nc(C)ccc3c2=O)cc1	?	1%	21µM*	2%
COc1ccc(S[C@@H](CCN2CC[C@H](O)CCC2=O)c2ccccc2)cc1	?	2%	?	6%
COc1ccc(-c2oc3ncnc(NCCCN(C)C)c3c2-c2ccc(OC)cc2)cc1	?	4%	18µM*	.
CC(=O)c1cccc(NC(=O)c2nc(-c3ccccc3)oc2C)c1	?	.	15µM*	4%
Cc1ccc(OCc2nc(C#N)c(N3CCN(Cc4ccccc4)CC3)o2)cc1	18µM*	-2%	?	3%
O=C1CCCCC2CCCCN12 (configuration not stated)	.	.	.	5%[234 µM]
CC(=O)Nc1ccc(-c2cc(-c3ccc(NC(C)=O)cc3)nc(-c3ccc(NC(C)=O)cc3)n2)cc1	5%	5.6µM*	-4%	1%
Cc1cc(NC(=O)c2ccc(Br)o2)ccc1NC(=O)c1ccco1	15µM*	.	16µM*	4%
C[C@H]1CN(CCc2ccccc2)C(=O)[C@@H]1CC(=O)Nc1ccc(Br)cc1	-14%	0%	-10%	.
Cc1cc(C)cc(C(=O)N2CC(=O)Nc3ccc(C)cc3C2c2ccccc2)c1 (configuration not stated)	?	1%	?	3%[12.3 µM]
Cc1nc(CS(=O)(=O)c2ccccc2)cc(N2CCOCC2)n1	9.2µM*	2%	9.2µM*	9%
Cc1ccc(-c2nn(-c3ccccc3)cc2CO)o1	0%	32µM*	-6%	-6%[56.1 µM]
COc1ccc(CN2CCc3c([nH]c4ccccc34)C2)cc1Br	-21%	-5%	?	.
N#C/C(=N\Nc1c(Cl)cccc1Cl)C(=O)NN	2%	16µM*	-9%	14%
CCC(=O)N1CCc2cc(Br)cc(S(=O)(=O)CCC(=O)N3CCN(c4ccccc4OC)CC3)c21	?	-2%	?	-3%
COc1ccc(-c2nn(-c3ccccc3)cc2C(=O)Nc2ccc(C(=O)O)cc2)cc1OC	-3%	.	-13%	2%
COCCn1nnnc1C(c1ccc(OC)cc1)N1CCC(C)CC1 (configuration not stated)	?	-2%	-25%	0%
CCOc1ccc(NC(=O)Cn2nnc(-c3nc(-c4ccncc4)no3)c2N)cc1	2%	4%	-11%	6%
CC1C(=O)N(Cc2cn(CC3CCCCC3)nn2)CCS(=O)(=O)N1Cc1ccc(-c2ccc(Cl)c(Cl)c2)cc1 (configuration not stated)	10µM*	-2%	9.2µM*	.
COc1ccc(CN(C)C(=O)/C=C/c2ccc(S(=O)(=O)N3CCOCC3)cc2)cc1F	16µM*	-11%	21µM*	1%
CCCCC(=O)NC1CC(=O)N(c2ccc3c(c2)OCCO3)C1 (configuration not stated)	-17%	-3%	-25%	5%
COc1ccc(CCNC(=O)C(=O)NCC2OCCN2S(=O)(=O)c2ccccc2)cc1OC (configuration not stated)	?	-1%	-19%	.
Cc1ccc(NS(=O)(=O)c2ccc3c(c2)N(C)C(=O)CO3)cc1C	.	.	.	1%
CC1(C)Cc2c(sc3ncnc(NNC(=S)NCc4ccccc4)c23)CO1	?	0%	23µM*	-5%
O=C(c1ccccc1)c1ccccc1C(=O)c1ccccc1	?	0%	18µM*	3%
COc1ccc(Cl)cc1C(=O)NNC(=O)CSc1nnnn1C	5%	.	-2%	3%

High-throughput results as filed in PubChem BioAssay.
